Screening results: PubChem, several laboratories
E coli growth-1: counter-screen for AddAB inhibitors: E. coli growth inhibition; E. coli V3065 growth, OD600 absorbance, 18 h; inhibition, % at 11.9 µM; 0.27% of 330,000 active;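 active means inhibition above the campaign's mean inhibition across all tested compounds plus 3 SD, cut at about 9.9% in these data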;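 further: uninfected addAB+ strain grown without phage in ampicillin broth; 0% = DMSO wells and 100% = ciprofloxacin 0.95 µg/ml wells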
phage Ecoli inh: E. coli growth loss with phage present. inhibition, % at 11.9 µM. 0.26% of 360,000 active. growth absorbance; in the data active means inhibition above about 11%
Tat export inh: E. coli Tat transport inhibition; AID 488895; inhibition, % at 10 µM; 0.036% of 340,000 active; E. coli MC4100 TorA-mCherry Tat export, fluorescence;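 active means mean replicate inhibition at least 50% and at least half of replicates individually reaching 50%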;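 further: exported cargo escapes ClpAP degradation while cytoplasmic cargo is degraded and loses fluorescence; 0% = median of neutral control wells and 100% = median of NaSCN control wells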
AddAB inh: less growth of phage-infected E. coli with AddAB. E. coli expressing H. pylori AddAB, absorbance growth. inhibition, % at 11.9 µM. 0.29% of 330,000 active. AID 435030; in the data active means inhibition above about 12%;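 further: 0% = vehicle wells of infected cells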
E coli growth-2: inhibitors of Escherichia coli growth | 0.21% of 330,000 active | OD600 absorbance (concentration not given with the values) | OD600, 23 h; stronger effect = lower value;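 active means OD600 absorbance below the run mean of sample wells minus 3.6 SD, in any replicate, cut at about 0.56 in these data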
AddAB confirm: confirmation screen: growth loss of phage-infected E. coli expressing H. pylori AddAB; inhibition, % at 11.9 µM; E. coli V3065 expressing H. pylori AddAB, T4 phage, OD; T4 phage with gene 2 nonsense mutations; shares compounds with AddAB inh; 64% of 880 active; AID 488942;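 active means mean inhibition above a set limit taken from the earlier primary screen, cut at about 13% in these data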;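 further: higher means less bacterial growth since AddAB block lets phage replicate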
RecBCD counter: AddAB counter-screen: growth loss of RecBCD+ E. coli infected with mutant T4 phage. E. coli V66 + mutant T4 phage, OD growth. 73% of 880 active. shares compounds with AddAB inh. inhibition, % at 11.9 µM. AID 488955;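 active means mean inhibition above the mean of solvent-only control wells plus 3 SD, cut at about 4% in these data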;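 further: optical density read after an 18 h incubation at 37 °C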
bact viab count: reduces bacterial viability, AddAB inhibitor counter-screen; AID 488956; shares compounds with AddAB inh; inhibition, % at 11.9 µM; absorbance (AddAB counterscreen); 35% of 880 active; in the data active means inhibition above about 25%
RecBCD conf: growth loss of phage-infected V66 E. coli, RecBCD confirmation screen; shares compounds with phage Ecoli inh; E. coli V66 + T4 2- phage, growth OD; inhibition, % at 11.9 µM; 45% of 890 active; AID 651982;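 active means mean inhibition over triplicates exceeding the hit threshold derived in the original primary screen, cut at about 11% in these data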
Ecoli viability: inhibits E. coli viability, flagging RecBCD hits as nonselective; absorbance (OD) growth; shares compounds with phage Ecoli inh; 29% of 890 active; inhibition, % at 11.9 µM; in the data active means inhibition above about 20%;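 further: E. coli strain V66 grown with compound alone and no phage infection; 0% = bacteria with DMSO vehicle only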
AddAB phage OD: growth loss of phage-infected AddAB E. coli, RecBCD counter-screen. shares compounds with phage Ecoli inh. E. coli expressing H. pylori AddAB + T4 phage, OD growth; gene 2 mutant T4, recBCD-deleted host. inhibition, % at 11.9 µM. 45% of 890 active. AID 651984;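 active means mean inhibition above the solvent-only control wells' mean plus 3 SD, cut at about 22% in these data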;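 further: higher means less bacterial growth from phage killing when AddAB is blocked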
* marks the source's active call; other numbers are inactive results; x = not tested or not shown; + = active, no number. Rows were chosen to be rich in hits. Some 0.5% of all compounds tested hit in one or more screens of this group.

SMILES | E coli growth-1 | phage Ecoli inh | Tat export inh | AddAB inh | E coli growth-2 | AddAB confirm | RecBCD counter | bact viab count | RecBCD conf | Ecoli viability | AddAB phage OD
CC(C)OCC(O)CCc1n[nH]c(=S)n1-c1ccccc1 (stereo not drawn) | -0.3 | 2.0 | -5.6 | 1.4 | 0.651 | x | x | x | x | x | x
O=C(NC(NC(=S)Nc1ccc(Cl)cc1)C(Cl)(Cl)Cl)c1ccco1 (stereo not drawn) | 15.4* | 20.3* | -52.5 | 18.2* | x | 14.0* | 18.4* | 18.3 | 10.1 | 14.9 | 16.3
O=C1c2ccccc2C2=Nc3ccccc3SC(c3ccc(Cl)cc3)C12 (stereo not drawn) | 35.6* | 22.1* | -57.2 | 24.5* | 0.655 | 38.9* | 29.6* | 51.7* | 18.2* | 15.6 | 42.3*
C[C@H]1[C@H](NC(=O)C(=NOC(C)(C)C(=O)O)c2csc(N)n2)C(=O)N1S(=O)(=O)O | 99.3* | 100.0* | -8.8 | 99.8* | x | 100.3* | 99.2* | 100.6* | 97.7* | 98.9* | 100.8*
O=C(/C=C1\NC2(CCCC2)Cc2ccccc21)C(=O)N/N=C/c1ccccc1O | 12.9* | 25.0* | 1.5 | 15.6* | x | 29.8* | 24.6* | 21.8 | 18.6* | 21.6* | 24.8*
CC1CN(C(C)CO)C(=O)c2cccc(NC(=O)C3CCCCC3)c2OC1CN(C)Cc1ccncc1 (stereo not drawn) | x | x | x | x | 0.69 | x | x | x | x | x | x
On1ccccc1=S | 75.6* | + | 141.8* | + | x | + | + | 98.0* | + | 105.1* | +
Nc1nc(=S)c2ncn(C3OC(CO)C(O)C3O)c2[nH]1 (stereo not drawn) | 30.2* | 16.6* | -12.0 | 25.0* | 0.521 | 74.1* | 27.1* | 53.9* | 31.5* | 38.1* | 55.4*
COc1ccc(O)c(/C=N/NC(=O)c2ccc(CSc3nc(C)cc(C)n3)cc2)c1 | 11.3* | 11.1* | 3.4 | 15.7* | x | 5.6 | 8.0* | -2.0 | 1.0 | 1.4 | 5.8
Cc1c(Cl)c([N+](=O)[O-])nn1Cc1ccc(C(=O)Nc2ccc(Cl)cn2)o1 | 0.3 | 1.9 | -6.5 | 0.9 | 0.695 | x | x | x | x | x | x
O=C1c2ccccc2NC(c2ccc(-c3ccc(Br)cc3)o2)N1O (stereo not drawn) | 23.7* | 23.3* | -25.9 | 24.4* | 0.621 | 18.6* | 18.1* | 16.7 | 14.3* | 14.1 | 14.9
Cc1cc(C)nc(NS(=O)(=O)c2ccc(N=NN(C)C)cc2)n1 | -0.1 | 0.8 | -12.4 | 3.3 | 0.677 | x | x | x | x | x | x
COc1ccc(N/N=C(/N=Nc2nc(C)cc(=O)[nH]2)c2ccccc2)cc1 | 20.0* | 22.5* | -16.8 | 19.5* | x | 24.2* | 20.4* | 21.0 | 13.6* | 12.7 | 18.5
C=CCc1cccc(C=NNC(=O)CCC(=O)Nc2ccc(C)cc2)c1O | x | x | x | x | 0.75 | x | x | x | x | x | x
O=C(NNC(=O)c1ccc2ccccc2c1O)c1ccccc1Cl | 15.4* | 11.7* | -4.2 | 14.4* | 0.708 | 9.7 | 10.4* | 7.8 | -0.7 | -0.1 | 5.9
Cc1nn(-c2ccccc2)c(N2CCCC2)c1/C=N/NC(=O)c1ccccc1O | 1.6 | -0.8 | 1.8 | 2.8 | x | x | x | x | x | x | x
CN1CCN(c2c(F)cc3c(=O)c(C(=O)O)cn4c3c2SCC4)CC1 | 98.0* | 98.5* | 42.6 | 97.9* | 0.047* | 101.7* | 101.2* | 103.4* | 102.4* | 104.1* | 102.9*
C[C@]12C=CC(=O)C=C1CCC1C2C(O)C[C@@]2(C)C1CC[C@]2(O)C(=O)CO (stereo partly drawn) | x | x | x | x | 0.692 | x | x | x | x | x | x
CCOc1ccc(CN2C(=O)c3ccccc3C2C(=O)NC(C)CC)cc1OC (stereo not drawn) | 0.5 | 3.3 | 4.3 | -0.7 | 0.651 | x | x | x | x | x | x
O=C(NN=Cc1cccc(C(F)(F)F)c1)C1CCN(c2ncc(C(F)(F)F)cc2Cl)CC1 | x | x | x | x | 0.727 | x | x | x | x | x | x
